Laboratory results published in article PMC11574364.

Tests used:
Assay in all cases: protein domain microarray probed with biotinylated miRNA; Domain array: 20 mM Tris-HCl pH 7.4, 200 mM KCl, 0.2 mM EDTA, 0.05% NP40, 2 ug/ul heparin, overnight 4 C. ORF array: PBS pH 7.0 with RNase inhibitor, 100 ng RNA; high values mean tight binding
Conditions in all cases: ssRNA
RBMXL3 = RBMXL3 (Homo sapiens, UniProt Q8N7X1)
ROD1(3-4) = ROD1(3-4) (Homo sapiens, UniProt O95758)
PSPC1 = target: T1, PSPC1 (Homo sapiens, UniProt Q8WXF1)
T1 sequence: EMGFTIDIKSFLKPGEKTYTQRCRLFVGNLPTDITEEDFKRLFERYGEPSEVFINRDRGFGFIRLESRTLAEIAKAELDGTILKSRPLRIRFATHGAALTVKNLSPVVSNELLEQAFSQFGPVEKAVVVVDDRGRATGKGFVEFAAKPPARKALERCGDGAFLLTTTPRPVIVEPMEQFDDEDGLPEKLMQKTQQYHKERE

TDRD10 = target: T2, TDRD10 (Homo sapiens, UniProt Q5VZ19)
T2 sequence: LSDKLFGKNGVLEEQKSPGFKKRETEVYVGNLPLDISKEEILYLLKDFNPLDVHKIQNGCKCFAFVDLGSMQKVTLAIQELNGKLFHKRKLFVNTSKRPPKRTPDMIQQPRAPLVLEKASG

MASK-BP3 = target: T3, MASK-BP3 (Homo sapiens, UniProt Q8IWZ3)
T3 sequence: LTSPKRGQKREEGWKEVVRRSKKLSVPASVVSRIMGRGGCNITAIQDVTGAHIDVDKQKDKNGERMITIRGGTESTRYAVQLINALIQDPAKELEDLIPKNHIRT

TRA2A = target: T4, TRA2A (Homo sapiens, UniProt Q13595)
T4 sequence: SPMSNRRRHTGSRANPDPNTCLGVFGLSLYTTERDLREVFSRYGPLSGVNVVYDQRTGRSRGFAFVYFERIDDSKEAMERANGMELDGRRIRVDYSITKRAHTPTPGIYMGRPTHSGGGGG

SFRS7 = target: T5, SFRS7 (Homo sapiens, UniProt Q16629)
T5 sequence: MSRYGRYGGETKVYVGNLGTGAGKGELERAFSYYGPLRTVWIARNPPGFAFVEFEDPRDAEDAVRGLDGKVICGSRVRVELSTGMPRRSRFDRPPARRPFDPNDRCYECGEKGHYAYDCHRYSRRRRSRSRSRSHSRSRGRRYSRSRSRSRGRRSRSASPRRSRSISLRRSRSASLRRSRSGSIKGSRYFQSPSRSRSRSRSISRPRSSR

snRNP 70 = snRNP 70 (Homo sapiens, UniProt P08621)
snRNP 70, sequence (P08621 80-205): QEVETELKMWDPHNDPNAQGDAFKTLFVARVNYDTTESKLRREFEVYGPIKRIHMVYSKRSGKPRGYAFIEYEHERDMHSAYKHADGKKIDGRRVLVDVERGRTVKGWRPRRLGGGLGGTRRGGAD

SRRP35 = SRRP35 (Homo sapiens, UniProt Q8WXF0)
SRRP35, sequence (Q8WXF0 1-120): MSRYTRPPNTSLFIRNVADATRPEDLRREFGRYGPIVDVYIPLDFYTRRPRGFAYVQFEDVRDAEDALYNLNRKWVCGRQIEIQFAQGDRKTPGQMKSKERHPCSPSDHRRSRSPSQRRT

RDBP = RDBP (Homo sapiens, UniProt P18615)
RDBP, sequence (P18615 240-355): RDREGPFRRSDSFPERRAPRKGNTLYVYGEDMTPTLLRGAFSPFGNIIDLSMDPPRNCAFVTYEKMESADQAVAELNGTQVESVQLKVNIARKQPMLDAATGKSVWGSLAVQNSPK

hnRNP K(3) = hnRNP K(3) (Homo sapiens, UniProt P61978)
hnRNP K(3), sequence (P61978 369-463): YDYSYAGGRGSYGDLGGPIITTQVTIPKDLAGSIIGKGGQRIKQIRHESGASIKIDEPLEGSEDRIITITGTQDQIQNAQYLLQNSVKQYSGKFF

RBM35A = target: T6, RBM35A (Homo sapiens, UniProt Q6NXG1)
T6 sequence: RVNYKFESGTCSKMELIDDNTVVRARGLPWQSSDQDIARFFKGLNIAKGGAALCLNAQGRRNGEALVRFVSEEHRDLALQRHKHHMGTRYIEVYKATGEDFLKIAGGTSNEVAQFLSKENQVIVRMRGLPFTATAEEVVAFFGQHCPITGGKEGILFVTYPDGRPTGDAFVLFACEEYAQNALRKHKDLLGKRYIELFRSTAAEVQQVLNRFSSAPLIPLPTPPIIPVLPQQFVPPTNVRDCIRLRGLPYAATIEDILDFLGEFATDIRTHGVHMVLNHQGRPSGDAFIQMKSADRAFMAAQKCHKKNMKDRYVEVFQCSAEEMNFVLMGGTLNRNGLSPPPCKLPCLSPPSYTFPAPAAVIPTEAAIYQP

RKHD2(1-2) = target: T7, RKHD2(1-2) (Homo sapiens, UniProt Q5U5Q3)
T7 sequence: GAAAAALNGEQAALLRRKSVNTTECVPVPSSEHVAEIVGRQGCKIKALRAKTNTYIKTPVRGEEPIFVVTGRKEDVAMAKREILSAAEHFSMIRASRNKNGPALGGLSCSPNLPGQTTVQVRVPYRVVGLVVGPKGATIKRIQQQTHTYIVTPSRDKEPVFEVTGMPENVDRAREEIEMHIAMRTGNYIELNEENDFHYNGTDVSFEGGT

RBM35B = target: T8, RBM35B (Homo sapiens, UniProt Q9H6T0)
T8 sequence: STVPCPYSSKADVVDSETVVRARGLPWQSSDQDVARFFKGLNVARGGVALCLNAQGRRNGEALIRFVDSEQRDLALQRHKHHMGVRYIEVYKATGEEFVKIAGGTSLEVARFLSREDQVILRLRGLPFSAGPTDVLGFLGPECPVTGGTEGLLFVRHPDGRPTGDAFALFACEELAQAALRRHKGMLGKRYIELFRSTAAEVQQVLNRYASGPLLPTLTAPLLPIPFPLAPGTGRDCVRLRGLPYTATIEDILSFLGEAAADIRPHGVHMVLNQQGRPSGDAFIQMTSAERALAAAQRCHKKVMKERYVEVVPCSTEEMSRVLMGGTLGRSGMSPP

TAF15 = TAF15 (Homo sapiens, UniProt Q92804)
TAF15, sequence (Q92804 215-340): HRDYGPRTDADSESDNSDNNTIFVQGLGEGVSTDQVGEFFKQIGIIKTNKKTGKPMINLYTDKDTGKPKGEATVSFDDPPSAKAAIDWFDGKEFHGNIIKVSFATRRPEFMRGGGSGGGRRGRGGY

RBM6 = target: T9, RBM6 (Homo sapiens, UniProt P78332)
T9 sequence: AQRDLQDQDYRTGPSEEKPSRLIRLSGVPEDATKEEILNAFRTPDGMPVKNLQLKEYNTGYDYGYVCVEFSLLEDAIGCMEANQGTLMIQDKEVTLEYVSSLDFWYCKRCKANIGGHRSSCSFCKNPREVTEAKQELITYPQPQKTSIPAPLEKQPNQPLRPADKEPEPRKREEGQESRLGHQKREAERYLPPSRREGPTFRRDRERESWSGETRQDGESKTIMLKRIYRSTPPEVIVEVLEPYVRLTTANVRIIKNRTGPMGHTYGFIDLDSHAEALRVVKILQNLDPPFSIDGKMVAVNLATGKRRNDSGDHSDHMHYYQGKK

RBM23 = target: T10, RBM23 (Homo sapiens, UniProt Q86U06)
T10 sequence: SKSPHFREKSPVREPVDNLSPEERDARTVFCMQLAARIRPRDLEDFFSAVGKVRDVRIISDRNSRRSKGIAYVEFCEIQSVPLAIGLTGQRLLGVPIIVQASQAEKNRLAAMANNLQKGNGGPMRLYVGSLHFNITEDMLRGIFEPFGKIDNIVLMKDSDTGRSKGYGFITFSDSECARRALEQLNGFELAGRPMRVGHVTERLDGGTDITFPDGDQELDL

KHDRBS2 = target: T11, KHDRBS2 (Homo sapiens, UniProt Q5VWX1)
T11 sequence: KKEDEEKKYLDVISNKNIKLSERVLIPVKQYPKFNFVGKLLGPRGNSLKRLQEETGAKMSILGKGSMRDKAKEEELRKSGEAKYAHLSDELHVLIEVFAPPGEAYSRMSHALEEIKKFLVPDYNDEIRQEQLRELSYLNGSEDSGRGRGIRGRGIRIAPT

RBM12B(1-3) = target: T12, RBM12B(1-3) (Homo sapiens, UniProt Q8IXT5)
T12 sequence: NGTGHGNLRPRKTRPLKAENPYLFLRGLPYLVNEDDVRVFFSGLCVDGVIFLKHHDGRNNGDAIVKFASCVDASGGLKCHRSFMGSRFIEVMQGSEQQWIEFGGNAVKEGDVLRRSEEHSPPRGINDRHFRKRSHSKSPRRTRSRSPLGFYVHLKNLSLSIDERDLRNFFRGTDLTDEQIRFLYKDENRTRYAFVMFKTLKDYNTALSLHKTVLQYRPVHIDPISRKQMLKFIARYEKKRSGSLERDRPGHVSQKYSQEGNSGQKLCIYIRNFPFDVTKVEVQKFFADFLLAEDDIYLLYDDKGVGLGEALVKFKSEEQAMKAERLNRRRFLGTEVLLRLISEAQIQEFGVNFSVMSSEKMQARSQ

RED1(2)/ADARB1 = RED1(2)/ADARB1 (Homo sapiens, UniProt P78563)

ROD1(3-4), sequence (O95758 340-552): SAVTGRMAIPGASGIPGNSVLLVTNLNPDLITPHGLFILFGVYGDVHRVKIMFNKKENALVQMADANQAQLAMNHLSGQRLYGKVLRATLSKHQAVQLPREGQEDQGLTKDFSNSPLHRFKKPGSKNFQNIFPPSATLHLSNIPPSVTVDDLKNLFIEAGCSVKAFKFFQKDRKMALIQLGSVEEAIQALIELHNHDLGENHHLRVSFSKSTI
RBMXL3, sequence (Q8N7X1 1-110): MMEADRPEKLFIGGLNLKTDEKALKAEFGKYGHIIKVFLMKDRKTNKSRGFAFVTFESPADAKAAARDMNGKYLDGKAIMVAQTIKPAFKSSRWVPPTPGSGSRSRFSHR

Row | Sequence | binding signal (RBMXL3) [fluorescence intensity] | binding signal (ROD1(3-4)) [fluorescence intensity] | binding signal (PSPC1) [fluorescence intensity] | binding signal (TDRD10) [fluorescence intensity] | binding signal (MASK-BP3) [fluorescence intensity] | binding signal (TRA2A) [fluorescence intensity] | binding signal (SFRS7) [fluorescence intensity] | binding signal (snRNP 70) [fluorescence intensity] | binding signal (SRRP35) [fluorescence intensity] | binding signal (RDBP) [fluorescence intensity] | binding signal (hnRNP K(3)) [fluorescence intensity] | binding signal (RBM35A) [fluorescence intensity] | binding signal (RKHD2(1-2)) [fluorescence intensity] | binding signal (RBM35B) [fluorescence intensity] | binding signal (TAF15) [fluorescence intensity] | binding signal (RBM6) [fluorescence intensity] | binding signal (RBM23) [fluorescence intensity] | binding signal (KHDRBS2) [fluorescence intensity] | binding signal (RBM12B(1-3)) [fluorescence intensity] | binding signal (RED1(2)/ADARB1) [fluorescence intensity]
1 | AGAGGUAGUAGGUUGCAUAGUU | 1850 ± 54 | 331 ± 55.6 | 38.8 ± 3.2 | 85.7 ± 8.76 | 50.1 ± 3.32 | 230 ± 12.5 | 2902 ± 20.8 | 899.9 ± 8.8 | 735 ± 23.2 | 47.7 ± 4.8 | 181 ± 4.45 | 2590 ± 119 | 874 ± 10.7 | 170 ± 4.31 | 299 ± 23.1 | 491 ± 28 | 644 ± 79.1 | 1300 ± 14.4 | 274 ± 48.6 | 73.3 ± 1.94
2 | UGAGGUAGUAGGUUGUAUGGUU | 1320 ± 44.2 | 385 ± 82.6 | 26.1 ± 0.75 | 161 ± 58.1 | 71.6 ± 1.19 | 311 ± 4.77 | 2173 ± 16.3 | 1010 ± 40.3 | 570 ± 27.1 | 52.2 ± 3.22 | 199 ± 15.1 | 1320 ± 26.9 | 733 ± 12 | 193.1 ± 0.566 | 588 ± 28.9 | 550 ± 31 | 843 ± 102 | 842 ± 171 | 324 ± 46.5 | 87.6 ± 3.8
3 | UGAGGUAGUAGGUUGUAUAGUU | 500 ± 52.7 | 92.7 ± 10.2 |  |  | 26.2 ± 1.21 | 25 ± 0.552 | 896.5 ± 2.67 | 179 ± 52.5 | 206 ± 15.3 | 25 ± 1.67 | 52.1 ± 3.1 | 521 ± 7.45 | 509.4 ± 2.09 | 31.4 ± 1.56 | 54.7 ± 13.8 | 20.3 ± 1.75 | 162.15 ± 0.134 | 388 ± 52.1 | 44.5 ± 1.46 | 25 ± 0.453
4 | UAGCUUAUCAGACUGAUGUUGA | 308 ± 16.9 | 94.4 ± 48.7 |  |  |  |  | 1190 ± 28.1 | 44 ± 10.4 | 54.02 ± 0.29 | 20.3 ± 0.262 | 79.6 ± 1.76 | 26.4 ± 2.09 | 234 ± 5.59 |  |  |  | 26.5 ± 5.48 | 463 ± 19.2 |  | 
5 | UGAGGUAGUAGGUUGUGUGGUU | 1280 ± 38.3 | 569 ± 20.9 | 84.7 ± 9.68 | 210 ± 41.3 | 131 ± 1.63 | 341 ± 41.5 | 1968 ± 10.4 | 1170 ± 58.7 | 643.6 ± 5.9 | 78.9 ± 4.14 | 291 ± 3.08 | 1439 ± 11.1 | 680.7 ± 1.67 | 287 ± 29.8 | 662 ± 122 | 453 ± 28.5 | 678.5 ± 0.919 | 1190 ± 18.7 | 329 ± 27.9 | 143.2 ± 0.375
6 | CAGUGCAAUGAUGAAAGGGCAU | 1130 ± 24.3 | 241 ± 7.52 |  | 33.1 ± 2.64 | 42.16 ± 0.219 | 126 ± 1.75 | 2185 ± 2.91 | 453 ± 34.9 | 882 ± 24.2 | 43.1 ± 3.73 | 294 ± 10.8 | 1310 ± 17.7 | 486 ± 53.7 | 135 ± 1.71 | 104 ± 15.9 | 107 ± 6.4 | 199 ± 29.6 | 1440 ± 198 | 194 ± 28.6 | 68.1 ± 3.97
